Z-score data for 79 compounds are collected here from PubChem BioAssay AID817 (Emory University Molecular Libraries Screening Center, 2007).

Structures are written as SMILES. Hit rate of the full screen: of about 140,000 compounds, about 300 (0.21%) were called active.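 How the source made its calls: active means z-score above 3 at both the 24 hr and the 30 hr optical density reads; inactive means the rest, inconclusive results apart.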 The list comes from a sample in which actives are over-represented; it also holds similar structures and randomly drawn compounds.

A short description of this assay: restorers of sdo1-deficient yeast growth – S. cerevisiae, bone marrow failure model, primary screen (AID 817).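 Further: z-score against mean and SD of all compound wells on the same plate.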 To be noted: S. cerevisiae sdo1-depleted JHY4D growth rescue, at 10 µM, stronger effect = higher value, pdr5 snq2 efflux-pump mutant strain.
The mark [1] stands for this setting: OD600, measured here: growth rescue at 24 h.

Consider `COc1ccc(C)cc1Nc1nc(-c2c(C)[nH]c3ccccc23)cs1`, for which the z-score was -0.39 (inactive) (OD600 30 h) and -0.09 under setting [1].
On to `CC(=O)COc1ccc2c(-c3ccccc3)cc(=O)oc2c1`, for which the z-score runs as follows: (OD600 30 h) -0.11 (inactive); under setting [1], -0.39.
The corresponding values for `CCOC(=O)C(C)Sc1nnc(CSc2nc3nc(C)cc(C)n3n2)o1` (stereo not drawn) are 0.4 (inactive) and 0.13.
The corresponding values for `O=C(CSc1ccc(C(F)(F)F)cc1[N+](=O)[O-])NCCOc1ccccc1` are -0.75 (inactive) and -0.39.
Take `CCOc1ccc2c(=O)c(-c3ccc4c(c3)OCCCO4)c(C)oc2c1`: the z-score (OD600 30 h) was 0.07 (inactive) and the z-score under setting [1] worked out at -0.34.
Regarding `Cn1cccc1/C=C1\SC(=S)N(NC(=O)c2ccc(Cl)cc2)C1=O`, the z-score (OD600 30 h) was -1.05 (inactive) and the z-score under setting [1] is -0.65.
The matching figures for `COc1ccc(-c2noc(-c3cccc(OC)c3OC)n2)cc1OC`: 0.11 (inactive) and 0.39.
The corresponding values for `COc1ccc2c(c1)C(SCC(=O)NCc1ccccc1)CC(C)(C)O2` (stereo not drawn) are -0.16 (inactive) and -0.58.
For the compound `CCc1cccc(CC)c1NC(=S)NCc1ccc2[nH]c(C)cc2c1`, the z-score reads like this: (OD600 30 h) -0.04 (inactive); under setting [1], 0.97.
Turning to `C#CCOCCOCCOCCNc1nc(N2CCN(C(=O)[C@H](C(C)C)n3cc(CCO)nn3)CC2)nc(N2CCN(C(=O)[C@H]([C@@H](C)CC)n3cc(CCCN=C(N)N)nn3)CC2)n1`, the z-score is 1.22 (inactive) (OD600 30 h) and 1.32 under setting [1].
The matching figures for `CCOc1ccc(S(=O)(=O)N/N=C(\C)c2ccc(Cl)c(Cl)c2Cl)cc1`: 1.17 (inactive) and 1.85.
In the case of `CC1CCCC(NC(=O)COC(=O)[C@@H]2CC(O)CN2S(=O)(=O)c2ccc3c(c2)OCCO3)C1C` (stereo partly drawn), the z-score is, setting by setting: (OD600 30 h) 1.03 (inactive); under setting [1], 1.42.
The corresponding values for `CC(=O)NS(=O)(=O)c1ccc(NC(=O)C2C3C=CC(C3)C2C(=O)O)cc1` (stereo not drawn) are -0.71 (inactive) and -0.47.
Turning to `COc1cccc(NC(=O)CN(C)S(=O)(=O)c2ccc(C)cc2)c1`, the z-score was -1.24 (inactive) (OD600 30 h) and -0.78 under setting [1].
The matching figures for `O=C(O)c1ccc(N=NN2CCOCC2)cc1`: -0.02 (inactive) and -0.59.
On to `CN(C)c1ccc(Nc2c3c4c(cccc4n(C)c2=O)C(=O)c2ccccc2-3)cc1`, for which the z-score was 12.3 (active) (OD600 30 h) and 10.3 under setting [1].
For `O=C(COC(=O)/C=C/c1cccc(Cl)c1)NCCc1ccccc1`, the z-score is, setting by setting: (OD600 30 h) 3.39 (active); under setting [1], 3.67.
`CC(NC(=O)COC(=O)C1CCN(S(=O)(=O)c2ccccc2C(F)(F)F)CC1)c1ccccc1` (stereo not drawn): the z-score (OD600 30 h) was 1.2 (inactive) and the z-score under setting [1] is 1.46.
The corresponding values for `CCc1nnc(NC(=O)[C@@H](NC(=O)c2cccc(C)c2)C(C)C)s1` are 0.02 (inactive) and -0.75.
Take `CC(C)=C(NC(=O)c1ccccc1)C(=O)N/N=C(\C)c1ccccc1O`: the z-score is, setting by setting: (OD600 30 h) 1.49 (inactive); under setting [1], 2.26.
For the compound `CCN(CC)S(=O)(=O)c1cc([N+](=O)[O-])ccc1N=Nc1c(O)n(C)c2ccccc12`, the z-score is -0.62 (inactive) (OD600 30 h) and 0.64 under setting [1].
The corresponding values for `C=CCn1c(SCc2ccc(Cl)c(Cl)c2)nnc1C(CO)NC(=O)c1ccc(OC)cc1` (stereo not drawn) are 0.22 (inactive) and -0.41.
The corresponding values for `C=CCc1ccccc1OCC(=O)N/N=C/c1ccccc1OCC` are 0.63 (inactive) and 0.43.
As to `Cc1c(Cl)cccc1NC(=O)Nc1ccc(C(=O)N2CCCC2)cc1`, the z-score was 0.9 (inactive) (OD600 30 h) and -0.18 under setting [1].
The matching figures for `O=C(NC(=S)N1CCN(Cc2ccccc2)CC1)c1ccccc1`: 0.36 (inactive) and 0.18.
The corresponding values for `Cc1ccc(S/C(=N\S(=O)(=O)c2ccc(Cl)cc2)c2ccccc2)cc1` are -0.79 (inactive) and -1.13.
The corresponding values for `Cc1ccc(C)c(NC(=O)CCC(=O)NNC(=O)c2cccs2)c1` are 0.52 (inactive) and -0.15.
In the case of `CCn1c(SCC(=O)N/N=C/C=C/c2ccccc2[N+](=O)[O-])nnc1-c1ccccc1`, the z-score is 0.43 (inactive) (OD600 30 h) and -0.06 under setting [1].
Turning to `Cc1ccc(Sc2ccncc2S(N)(=O)=O)cc1`, the z-score runs as follows: (OD600 30 h) 1.59 (inactive); under setting [1], 0.76.
The matching figures for `COCCOC(=O)c1c(C)oc2cc(Br)c(OCC(N)=O)cc12`: 0.6 (inactive) and 0.18.
With `Cc1[nH]c2ccccc2c1C(=O)CSCC(=O)O`, the z-score (OD600 30 h) is 10.5 (active) and the z-score under setting [1] is 8.73.
On to `CCOC(=O)C1=C(C)Nc2nc3ccccc3n2C1c1cccs1` (stereo not drawn), for which the z-score runs as follows: (OD600 30 h) -0.33 (inactive); under setting [1], 0.25.
`S=C(NCCc1ccccc1)NCc1ccccc1Cl`: the z-score was -1.82 (inactive) (OD600 30 h) and -1.22 under setting [1].
The matching figures for `CCc1ccccc1NC(=O)CN(C)C(=O)COc1ccc(C)nc1[N+](=O)[O-]`: -0.39 (inactive) and -0.24.
The matching figures for `CCOc1cccc2c1OC1(CCCCC1)N1N=C(c3cccnc3)CC21` (stereo not drawn): 13.5 (active) and 3.28.
On to `O=C1NC(c2ccccc2)CCC1(Cl)Cl` (stereo not drawn), for which the z-score is, setting by setting: (OD600 30 h) 0.83 (inactive); under setting [1], -0.01.
The matching figures for `NC(=S)N/N=C/c1coc2cc(Cl)ccc2c1=O`: -1.25 (inactive) and -1.16.
The matching figures for `N/C(=N\OC(=O)N1c2ccccc2Sc2ccccc21)c1ccc(Br)cc1`: -1.34 (inactive) and -1.41.
The corresponding values for `Cc1cc(C)cc(NC(=S)NCc2ccc(F)cc2)c1` are -0.44 (inactive) and -0.91.
For `Cc1nnnn1/C(=C\c1ccccc1)C(=O)OCC(=O)N1CC2(C)CC1CC(C)(C)C2` (stereo not drawn), the z-score (OD600 30 h) is -1.27 (inactive) and the z-score under setting [1] came to -0.83.
The corresponding values for `O=C(/C=C/c1cccc([N+](=O)[O-])c1)NCCSCc1ccco1` are -0.03 (inactive) and -0.07.
For the compound `COc1ccc(C(=O)CSc2nnc(NC(=O)C3CC(=O)N(c4cccc(OC)c4)C3)s2)cc1` (stereo not drawn), the z-score reads like this: (OD600 30 h) -0.16 (inactive); under setting [1], 0.63.
Turning to `CCOC(=O)N1CCN(CC(=O)c2c(C)[nH]c3ccccc23)CC1`, the z-score was -0.21 (inactive) (OD600 30 h) and -1.53 under setting [1].
The corresponding values for `O=C(CSc1nnc(-c2ccncc2)o1)NCc1ccc(Cl)cc1` are 0.26 (inactive) and -0.05.
The corresponding values for `O=C(CN1CCN(S(=O)(=O)c2ccc(Br)cc2)CC1)Nc1ccccc1C(=O)c1ccccc1` are -0.96 (inactive) and -0.1.
With `O=C(COC(=O)/C=C/c1nc2ccccc2s1)Nc1ccccc1Oc1ccccc1`, the z-score is -0.21 (inactive) (OD600 30 h) and 0.04 under setting [1].
The corresponding values for `COc1cc(OC)c(C(=O)OC(C)C(=O)Nc2cc(C(F)(F)F)ccc2Cl)cc1OC` (stereo not drawn) are -0.55 (inactive) and -0.89.
On to `Fc1ccccc1CNC(=S)Nc1ccc(Cl)cc1`, for which the z-score is -1.01 (inactive) (OD600 30 h) and -0.89 under setting [1].
Turning to `O=C(NN1C(=O)C2C3C=CC(O3)C2C1=O)c1ccncc1` (stereo not drawn), the z-score (OD600 30 h) was 0.24 (inactive) and the z-score under setting [1] is -0.88.
`Cc1cccc(C(=O)c2cccc(C)c2)c1`: the z-score is -0.29 (inactive) (OD600 30 h) and -0.6 under setting [1].
The corresponding values for `COc1ccccc1-n1c(C)nc2cc(C(=O)NCc3ccc4c(c3)OCO4)ccc21` are -0.72 (inactive) and -1.61.
`C=CCNC(=O)c1ccccc1NC(=O)c1ccc(Cl)c(S(=O)(=O)Nc2cccc(C)c2C)c1`: the z-score runs as follows: (OD600 30 h) -0.47 (inactive); under setting [1], 0.23.
The matching figures for `COc1cc(OC)nc(S(C)(=O)=O)n1`: 3.91 (active) and 4.26.
On to `O=[N+]([O-])c1cccc(C2=NCCS2)c1`, for which the z-score runs as follows: (OD600 30 h) 0.63 (inactive); under setting [1], 0.08.
The matching figures for `COc1ccc(C2=NN(C(=O)c3cccnc3)C(c3ccccc3)C2)cc1` (stereo not drawn): -0.64 (inactive) and -0.53.
The matching figures for `Cc1ccc(C(=O)c2ccc(N3CCN(C)CC3)c([N+](=O)[O-])c2)cc1`: 1.82 (inactive) and 1.21.
The corresponding values for `Cc1ccccc1C1=NC(C(F)(F)F)(C(F)(F)F)c2c(n(-c3ccc(F)cc3)c(=O)[nH]c2=O)N1` are 0.91 (inactive) and 1.23.
As for `COC(=O)c1cc(C(=O)N(Cc2ccccc2)c2ccccn2)cc([N+](=O)[O-])c1`, the z-score by setting is: (OD600 30 h) -0.07 (inactive); under setting [1], -0.08.
The matching figures for `CCOc1ccc(C(=O)NC(=S)Nc2ccc(NC(=O)C(C)C)cc2)cc1[N+](=O)[O-]`: -0.64 (inactive) and 0.38.
As for `COc1ccc(/C(C)=N/NC(=O)CCC(=O)Nc2ccc(Cl)cc2Cl)c(OC)c1`, the z-score is 5.63 (active) (OD600 30 h) and 5.64 under setting [1].
`N#C/C(=C\C1=C(N2CCOCC2)C(=C\c2ccccc2)/CC1)C(=O)Nc1ccccc1F`: the z-score (OD600 30 h) was 0.41 (inactive) and the z-score under setting [1] was determined as 2.72.
Consider `COc1cc(OC)nc(NC(=O)CCl)n1`, for which the z-score is -0.13 (inactive) (OD600 30 h) and -1.15 under setting [1].
The matching figures for `Cc1ccc(C(C)C)cc1OCCN1CCCC1`: -1.51 (inactive) and -0.59.
For `CCCCNC(=O)CSc1nc2ccc(NC(=O)CSc3nnc(N)s3)cc2s1`, the z-score is, setting by setting: (OD600 30 h) 0.08 (inactive); under setting [1], -0.52.
The matching figures for `CC(NC(=S)Nc1ccccc1)C1COc2ccccc2O1` (stereo not drawn): -0.7 (inactive) and 0.37.
For the compound `COc1ccccc1OCc1ccc(C(=O)N2CCN(C)CC2)o1`, the z-score reads like this: (OD600 30 h) 0.86 (inactive); under setting [1], 0.24.
As to `Cc1cccc2cc(CN(Cc3cccs3)C(=S)NCc3ccco3)c(=O)[nH]c12`, the z-score runs as follows: (OD600 30 h) -0.84 (inactive); under setting [1], -0.86.
Regarding `CCC1CCCCN1C(=S)Nc1ccc(C(C)=O)cc1` (stereo not drawn), the z-score reads like this: (OD600 30 h) -0.29 (inactive); under setting [1], -0.44.
For the compound `CCCn1c(=O)c2c(C(F)(F)F)cc(-c3cccs3)nc2n(CCC)c1=O`, the z-score (OD600 30 h) was 1.32 (inactive) and the z-score under setting [1] came to 2.13.
The matching figures for `COc1ccc2c(Cl)c(-c3nnco3)sc2c1`: -1.26 (inactive) and -0.79.
Regarding `Cc1nc(CC(=O)NNS(=O)(=O)c2ccc(F)c(Cl)c2)cs1`, the z-score reads like this: (OD600 30 h) -0.8 (inactive); under setting [1], -1.4.
On to `CN1CCN(C(=O)/C(=C\c2cccs2)NC(=O)c2cccs2)CC1`, for which the z-score reads like this: (OD600 30 h) 0.48 (inactive); under setting [1], 0.2.
The matching figures for `Cc1cc(OCCN2CCCC2)cc(C(C)C)c1`: -1.32 (inactive) and -1.82.
The corresponding values for `Cc1ccc(-c2nnc(SCC(=O)N/N=C/c3cccs3)n2-c2ccc(C)cc2)cc1` are 0.44 (inactive) and 0.52.
The corresponding values for `CC(C)(C)CC(C)(C)NCC(O)COCCOc1ccc(Br)cc1` (stereo not drawn) are -1.47 (inactive) and -1.24.
With `Cc1cc(Cl)ccc1OCCCC(=O)NCc1ccncc1`, the z-score is -0.45 (inactive) (OD600 30 h) and -0.98 under setting [1].
The corresponding values for `O=C(/C=C/c1ccccc1[N+](=O)[O-])NCC1CCCO1` (stereo not drawn) are 1.67 (inactive) and 2.05.
The corresponding values for `COc1ccc(C(C[N+](=O)[O-])n2nc(C)cc2C)cc1` (stereo not drawn) are -2.03 (inactive) and -0.33.
The corresponding values for `CC(C)CC(CO)N1CCN(C(=O)c2ccc(Cl)cc2Cl)CCC1=O` (stereo not drawn) are 0.36 (inactive) and -0.56.
